For some assays here: Potency and affinity values are given separately. Active and inactive are the calls of the source.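 The calls were made as follows, unless noted: active = primary screen hit whose fluorescence ratio, in both repeats, exceeds the weak agonist control mean by 3 SD; inactive = the rest.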
How the values were obtained:
[1] = tested on: TRPC4 beta (transient receptor potential cation channel C4), mouse; experiment: TRPC4 cation channel opening, retest – cell-based, Fluo4 calcium, HEK293 TRPC4beta/mu-opioid, duplicates, 10 µM, confirmation (AID 2426;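 active = fluorescence ratio normalized to control raised more than 50% in primary screen plus both repeat runs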); conditions: Fluo4 calcium fluorescence, at 10 µM; active compounds read high
[2] = tested on: transient receptor potential cation channel C4 beta (TRPC4), mouse; experiment: TRPC4 cation channel opening, second retest – cell-based, second round, Fluo4, HEK293 TRPC4beta/mu-opioid, 1 µM, confirmation (AID 2461;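 active = primary screen active and over 50% activation in each of two duplicate runs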); conditions: Fluo4 calcium fluorescence, at 1 µM; active compounds read high
[3] = tested on: TRPC4 (transient receptor potential cation channel C4 beta), mouse; experiment: potentiation of DAMGO EC20 TRPC4 response – cell-based, second round, Fluo-4, HEK293 TRPC4beta/mu-opioid, 1 µM, confirmation (AID 2554); conditions: DAMGO EC20, Fluo-4 calcium flux, at 1 µM; active compounds read high
[4] = tested on: TRPC4 beta (transient receptor potential cation channel C4), mouse; experiment: potentiation of DAMGO EC20 TRPC4 response – cell-based, Fluo-4, HEK293 TRPC4beta/mu-opioid, confirmation (AID 2555;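 active = primary screen hit whose calcium fluorescence ratio, in both repeats, exceeds the weak agonist control mean by 3 SD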); conditions: DAMGO EC20, Fluo-4 calcium flux, at 10 µM; active compounds read high
[5] = biological target: Short transient receptor potential channel 4 (Mus musculus) (UniProt Q9QUQ5); experiment: blockers of DAMGO-evoked TRPC4 calcium flux – cell-based, Fluo4, HEK293 TRPC4beta/mu-opioid, confirmation (AID 2636;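 active = calcium signal cut by more than 3 SD below the full-agonist control yet still positive, in both repeats and the earlier primary screen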); conditions: at 10 µM; active compounds read high
Chain of Short transient receptor potential channel 4 (Mus musculus) (Q9QUQ5 whole entry, looked up): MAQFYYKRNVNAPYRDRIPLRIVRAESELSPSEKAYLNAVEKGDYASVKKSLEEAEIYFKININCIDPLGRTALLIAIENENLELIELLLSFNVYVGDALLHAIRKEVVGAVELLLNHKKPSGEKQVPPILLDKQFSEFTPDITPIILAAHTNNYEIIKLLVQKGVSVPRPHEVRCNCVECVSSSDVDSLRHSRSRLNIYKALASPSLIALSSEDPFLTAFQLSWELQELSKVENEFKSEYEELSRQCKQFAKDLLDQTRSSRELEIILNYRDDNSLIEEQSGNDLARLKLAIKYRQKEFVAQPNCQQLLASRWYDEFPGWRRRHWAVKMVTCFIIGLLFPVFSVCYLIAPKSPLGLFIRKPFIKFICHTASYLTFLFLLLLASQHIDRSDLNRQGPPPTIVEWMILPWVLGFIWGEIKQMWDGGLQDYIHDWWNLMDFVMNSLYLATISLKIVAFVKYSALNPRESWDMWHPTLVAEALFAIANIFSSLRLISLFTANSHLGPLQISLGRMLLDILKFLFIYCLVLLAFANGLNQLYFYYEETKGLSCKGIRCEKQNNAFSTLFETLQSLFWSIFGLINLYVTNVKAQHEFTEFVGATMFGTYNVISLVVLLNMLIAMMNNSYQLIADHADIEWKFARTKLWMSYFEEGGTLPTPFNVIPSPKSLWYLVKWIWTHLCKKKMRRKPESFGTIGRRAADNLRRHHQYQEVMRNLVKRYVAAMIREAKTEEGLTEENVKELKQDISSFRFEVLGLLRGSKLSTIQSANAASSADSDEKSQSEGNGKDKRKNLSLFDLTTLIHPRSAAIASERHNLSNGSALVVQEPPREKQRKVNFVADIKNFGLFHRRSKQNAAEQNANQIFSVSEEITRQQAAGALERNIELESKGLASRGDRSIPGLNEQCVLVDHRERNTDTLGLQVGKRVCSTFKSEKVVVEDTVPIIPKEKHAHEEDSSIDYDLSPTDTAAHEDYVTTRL

[6] = biological target: Short transient receptor potential channel 4 (Mus musculus) (UniProt Q9QUQ5); experiment: blockers of DAMGO-evoked TRPC4 calcium flux – cell-based, second round, Fluo4, HEK293 TRPC4beta/mu-opioid, 1 µM, confirmation (AID 2637;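 active = calcium signal ratio cut to more than 3 SD under the fully stimulated control mean yet still positive, in both repeats and the primary screen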;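 as to inhibition: percent of integrated ratio relative to wells lacking test compound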); conditions: at 1 µM; active compounds read high
[7] = biological target: Short transient receptor potential channel 4 (Mus musculus) (UniProt Q9QUQ5); experiment: calcium entry via TRPC4 opening agents – cell-based, HEK293 TRPC4/mu-opioid, Fluo-4 calcium, dose response (AID 434937;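 active = primary screen activator hit with a dose response curve and TRPC4 channel activation at any tested dose; inactive = no activation, no dose response, or not a primary hit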)
[8] = biological target: Short transient receptor potential channel 4 (Mus musculus) (UniProt Q9QUQ5); experiment: block of DAMGO-driven TRPC4 calcium entry – cell-based, HEK293 TRPC4/mu-opioid, Fluo-4 calcium, dose response (AID 434942;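 active = primary screen inhibitor hit that blocks the TRPC4 channel at some tested dose, yielding a dose curve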)
[9] = biological target: Short transient receptor potential channel 6 (Mus musculus) (UniProt Q61143); experiment: TRPC6 blockade by TRPC4 inhibitor hits – cell-based, HEK293, membrane potential dye, duplicate, selectivity assay for TRPC4 inhibitor project, confirmation (AID 434948;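 active = active in primary screen and both duplicates, each dropping signal beyond three positive-control SD with fluorescence still positive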); conditions: HEK293 TRPC6, membrane potential dye fluorescence, at 10 µM, stimulated with maximal-effect acetylcholine; active compounds read high
Chain of Short transient receptor potential channel 6 (Mus musculus) (Q61143 whole entry, looked up): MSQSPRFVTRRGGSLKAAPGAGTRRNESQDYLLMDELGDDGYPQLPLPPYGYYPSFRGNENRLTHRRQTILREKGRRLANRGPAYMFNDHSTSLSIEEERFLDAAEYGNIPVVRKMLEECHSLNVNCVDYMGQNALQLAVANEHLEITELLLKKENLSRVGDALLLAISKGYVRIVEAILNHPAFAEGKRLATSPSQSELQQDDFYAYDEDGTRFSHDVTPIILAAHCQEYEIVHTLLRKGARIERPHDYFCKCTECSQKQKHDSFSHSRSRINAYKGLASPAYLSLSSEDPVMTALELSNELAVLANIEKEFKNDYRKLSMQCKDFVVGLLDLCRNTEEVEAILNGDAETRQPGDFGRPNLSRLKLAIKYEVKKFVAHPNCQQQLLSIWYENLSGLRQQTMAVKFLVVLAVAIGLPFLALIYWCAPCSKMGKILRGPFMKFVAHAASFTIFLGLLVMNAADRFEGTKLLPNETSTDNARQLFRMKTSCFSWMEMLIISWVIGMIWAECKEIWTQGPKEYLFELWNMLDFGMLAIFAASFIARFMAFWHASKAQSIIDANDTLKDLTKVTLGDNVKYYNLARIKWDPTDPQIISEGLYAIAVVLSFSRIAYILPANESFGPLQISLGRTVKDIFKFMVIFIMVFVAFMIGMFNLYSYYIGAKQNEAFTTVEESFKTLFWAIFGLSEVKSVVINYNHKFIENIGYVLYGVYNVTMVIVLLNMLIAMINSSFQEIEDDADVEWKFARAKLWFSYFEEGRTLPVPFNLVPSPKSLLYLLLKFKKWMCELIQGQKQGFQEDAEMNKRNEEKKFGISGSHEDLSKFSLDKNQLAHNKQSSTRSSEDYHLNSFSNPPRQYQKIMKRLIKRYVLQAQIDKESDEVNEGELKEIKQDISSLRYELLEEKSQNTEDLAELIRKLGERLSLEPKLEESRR

[10] = biological target: Short transient receptor potential channel 6 (Mus musculus) (UniProt Q61143); experiment: TRPC6 opening by TRPC4 activator hits – cell-based, HEK293, membrane potential dye, duplicate, selectivity assay for TRPC4 activator project, confirmation (AID 434950;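 active = membrane potential signal rise above negative control mean plus 3 SD in both duplicates, also active in the earlier TRPC4 screen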); conditions: HEK293 TRPC6, membrane potential fluorescence, at 10 µM; activation: active compounds read high; outcome: activation
[11] = biological target: Short transient receptor potential channel 6 (Mus musculus) (UniProt Q61143); experiment: positive modulators of mouse TRPC6 channel – HEK293 cells, membrane potential dye, duplicate, selectivity assay for TRPC4 potentiator project, confirmation (AID 434952;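 active = compound raising the membrane signal above positive-control mean plus 3 SD in both repeats, and a primary screen hit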); conditions: HEK293 TRPC6, membrane potential dye fluorescence, at 10 µM, maximal acetylcholine added after compound; active compounds read high
[12] = biological target: Short transient receptor potential channel 4 (Mus musculus) (UniProt Q9QUQ5); experiment: calcium flux activators in TRPC4/5HT1a cells, counter-screen for TRPC4 activator project, cell-based, second counter screen, HEK293 TRPC4/5HT1a, Fluo-4 (AID 434977;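 active = calcium signal rise above buffer-control mean plus 5 SD in both duplicates, and also a hit in the primary screen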;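 as to activation: plate controls were assay buffer for no effect and maximal serotonin response for full effect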); conditions: Fluo-4 calcium flux, at 10 µM; active compounds read high
[13] = serotonin-gated TRPC4 signal block – cell-based, second counter screen, HEK293 TRPC4/5HT1a, Fluo-4, counter-screen for TRPC4 inhibitor project, confirmation (AID 434978;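 active = primary screen active whose calcium signal fell more than 3 SD beyond the full-serotonin control mean in both duplicate plates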;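 as to outcome: serotonin given first at submaximal then at maximal dose after compound preincubation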); conditions: Fluo-4 calcium flux, at 10 µM, serotonin added to trigger calcium flux; active compounds read high
[14] = tested on: TRPC4 (mouse), co-expressed with 5HT1a in HEK293; experiment: enhancement of serotonin-evoked TRPC4 response – cell-based, second counter screen, HEK293 TRPC4/5HT1a, Fluo-4, counter-screen for TRPC4 potentiator project, confirmation (AID 434979;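 active = signal rise over 3 SD above mean of control wells given weak agonist, in both repeats and first screen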); conditions: Fluo-4 calcium flux, at 10 µM, serotonin added at its EC20 dose; active compounds read high
[15] = nonspecific calcium rise without TRPC4 – cell-based, HEK293 mu-opioid receptor line, counter-screen for TRPC4 activator project, confirmation (AID 449723;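 active = hit in primary screen, with calcium signal over 5 SD above buffer well mean in both duplicates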;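 also: counter screen cells carry the mu-opioid receptor alone and lack TRPC4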); conditions: HEK293 mu-opioid cells, Fluo-4 calcium fluorescence, at 10 µM; active compounds read high
[16] = nonspecific potentiation of DAMGO calcium response – cell-based, HEK293 mu-opioid receptor line, counter-screen for TRPC4 allosteric potentiator project, confirmation (AID 449724;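 active = calcium signal rise more than 3 SD above the low-dose agonist control mean, in both duplicate plates and the primary screen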); conditions: HEK293 mu-opioid receptor cells, Fluo-4 calcium flux, at 10 µM, compound added before EC20 DAMGO stimulus; active compounds read high
[17] = biological target: Short transient receptor potential channel 4 (Mus musculus) (UniProt Q9QUQ5); experiment: potentiation of DAMGO-evoked TRPC4 calcium signal – cell-based, HEK293 TRPC4/mu-opioid, Fluo-4 calcium, EC20 DAMGO, dose response (AID 434941;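 active = earlier screen potentiator hit that boosts the TRPC4 ion channel at some dose, with a dose response; inactive = no potentiation, no dose response, or not a prior hit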;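 also: calcium entry triggered by an EC20 dose of DAMGO at the co-expressed mu-opioid receptor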)
[18] = nonspecific flux increase, KCNQ1-free cells – parental CHO cells, counter-screen for KCNQ1 potentiator project (AID 493006;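 active = duplicate-averaged activation above buffer control mean plus 5 SD of those controls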;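 as to activation: fluorescence ratio of max minus min over baseline after K+ and Tl+ depolarization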); conditions: parental CHO-K1 cells, FluxOR thallium flux, at 10 µM; active compounds read high
[19] = biological target: Potassium voltage-gated channel subfamily KQT member 1 (Homo sapiens) (UniProt P51787); experiment: enhancement of KCNQ1 channel thallium flux – FluxOR thallium flux, CHO cells, duplicates, confirmation (AID 493007;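 active = potentiation averaged over duplicate wells exceeding buffer-only control mean by more than 3 SD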;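 as to outcome: cells depolarized by a potassium plus thallium sulfate stimulus after compound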;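 as to potentiation: 0% = buffer-only wells and 100% = R-L3 activator control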); conditions: KCNQ1 cell line, FluxOR thallium flux fluorescence, at 10 µM; active compounds read high, % of reference activator effect, buffer zero
Chain of Potassium voltage-gated channel subfamily KQT member 1 (Homo sapiens) (P51787 whole entry, looked up): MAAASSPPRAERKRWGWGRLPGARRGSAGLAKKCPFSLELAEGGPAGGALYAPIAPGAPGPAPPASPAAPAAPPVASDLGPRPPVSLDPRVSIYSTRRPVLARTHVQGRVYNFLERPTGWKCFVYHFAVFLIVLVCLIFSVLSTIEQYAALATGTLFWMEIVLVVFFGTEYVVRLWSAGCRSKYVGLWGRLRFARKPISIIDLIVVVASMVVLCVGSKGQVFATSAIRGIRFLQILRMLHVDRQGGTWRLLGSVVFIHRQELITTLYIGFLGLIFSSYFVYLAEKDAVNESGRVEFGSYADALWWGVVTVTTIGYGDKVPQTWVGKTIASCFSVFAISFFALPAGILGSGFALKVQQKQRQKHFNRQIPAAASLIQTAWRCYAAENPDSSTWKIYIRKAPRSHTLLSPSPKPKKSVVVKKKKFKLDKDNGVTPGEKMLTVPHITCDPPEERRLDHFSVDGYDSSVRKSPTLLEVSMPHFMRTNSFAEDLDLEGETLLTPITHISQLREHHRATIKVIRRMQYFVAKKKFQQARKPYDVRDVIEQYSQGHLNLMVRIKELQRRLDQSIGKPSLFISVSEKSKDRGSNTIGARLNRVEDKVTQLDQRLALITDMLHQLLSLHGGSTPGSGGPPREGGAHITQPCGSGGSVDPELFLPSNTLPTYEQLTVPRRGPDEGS

[20] = biological target: Potassium voltage-gated channel subfamily KQT member 2 (Rattus norvegicus) (UniProt O88943); experiment: KCNQ2 thallium flux enhancement – KCNQ2-CHO-K1 cells, selectivity assay for KCNQ1 potentiator project (AID 493009;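 active = mean duplicate potentiation above the buffer control mean plus 5 SD of buffer wells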;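 also: assay conditions were tuned for KCNQ1 rather than KCNQ2 modulators; signal is max minus min fluorescence divided by baseline after thallium stimulus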); conditions: FluxOR thallium flux fluorescence, at 10 µM; active compounds read high, scaled: buffer 0, activator control 100
Chain of Potassium voltage-gated channel subfamily KQT member 2 (Rattus norvegicus) (O88943 whole entry, looked up): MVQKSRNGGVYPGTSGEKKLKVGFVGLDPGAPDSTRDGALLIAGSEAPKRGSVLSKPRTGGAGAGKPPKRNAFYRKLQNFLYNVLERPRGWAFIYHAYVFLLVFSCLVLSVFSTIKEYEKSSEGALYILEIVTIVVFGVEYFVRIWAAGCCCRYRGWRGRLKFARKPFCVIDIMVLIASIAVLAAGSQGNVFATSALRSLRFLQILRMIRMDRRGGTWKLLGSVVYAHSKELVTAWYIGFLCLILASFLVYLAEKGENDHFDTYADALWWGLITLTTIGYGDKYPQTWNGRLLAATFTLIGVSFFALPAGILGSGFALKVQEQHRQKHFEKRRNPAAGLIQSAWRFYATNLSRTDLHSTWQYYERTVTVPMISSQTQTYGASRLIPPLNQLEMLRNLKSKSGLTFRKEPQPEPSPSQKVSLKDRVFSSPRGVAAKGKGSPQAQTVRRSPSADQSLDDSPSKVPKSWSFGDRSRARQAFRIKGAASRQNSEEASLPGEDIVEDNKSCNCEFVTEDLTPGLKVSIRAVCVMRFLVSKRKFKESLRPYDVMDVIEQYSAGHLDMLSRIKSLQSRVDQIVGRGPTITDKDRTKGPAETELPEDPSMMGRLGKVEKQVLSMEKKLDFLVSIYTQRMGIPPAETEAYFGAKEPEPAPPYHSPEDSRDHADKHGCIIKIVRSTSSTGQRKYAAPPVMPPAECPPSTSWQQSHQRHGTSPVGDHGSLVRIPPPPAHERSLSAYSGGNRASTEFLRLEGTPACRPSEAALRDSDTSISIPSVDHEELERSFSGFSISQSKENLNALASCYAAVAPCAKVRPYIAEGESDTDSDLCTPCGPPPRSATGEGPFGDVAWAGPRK

Cc1cc(-c2ccc(C)c(S(=O)(=O)N3CCN(c4ccccn4)CC3)c2)on1
inactive: outcome [1] | outcome [2] | outcome [3] | outcome [5] | outcome [6] | outcome [7] | outcome [8] | outcome [9] | outcome [10] | outcome [11] | outcome [12] | outcome [13] | outcome [15] | outcome [16]
active: potentiation [4] 18% | potentiation [14] 16.4%

CC(C)c1c(O)nc(SCCN(C)C)[nH]c1=O
inactive: outcome [1] | outcome [2] | outcome [5] | outcome [6] | outcome [7] | outcome [8] | outcome [9] | outcome [10] | outcome [11] | outcome [12] | outcome [13] | outcome [15] | outcome [16]
active: potentiation [3] 13% | potentiation [4] 27% | potentiation [14] 57.7%

COc1ccc(Nc2nc(N)c3ccccc3n2)c(OC)c1
active: inhibition [5] 93% | inhibition [13] 26.1%
inactive: outcome [1] | outcome [2] | outcome [3] | outcome [4] | outcome [6] | outcome [7] | outcome [17] | outcome [9] | outcome [10] | outcome [11] | outcome [12] | outcome [14] | outcome [15] | outcome [16]

Cc1ccc(/C=C/C(=O)c2ccc(O)cc2)cc1
inactive: outcome [1] | outcome [2] | outcome [3] | outcome [4] | outcome [7] | outcome [17] | outcome [9] | outcome [10] | outcome [11] | outcome [12] | outcome [14] | outcome [15] | outcome [16] | outcome [18] | outcome [19] | outcome [20]
active: inhibition [5] 76% | inhibition [6] 38% | inhibition [13] 15.8%

CCCc1nc2oc3c(NCCN(C)C)ncnc3c2c2c1CCCC2
active: inhibition [5] 86% | inhibition [6] 37% | inhibition [13] 13.5%
inactive: outcome [1] | outcome [2] | outcome [3] | outcome [4] | outcome [7] | outcome [17] | outcome [9] | outcome [10] | outcome [11] | outcome [12] | outcome [14] | outcome [15] | outcome [16] | outcome [18] | outcome [19] | outcome [20]

Cc1cc2oc(C(=O)N(Cc3ccccc3)C3CCS(=O)(=O)C3)cc(=O)c2cc1Cl (stereo unspecified)
inactive: outcome [1] | outcome [2] | outcome [3] | outcome [5] | outcome [6] | outcome [7] | outcome [8] | outcome [9] | outcome [10] | outcome [11] | outcome [12] | outcome [13] | outcome [15] | outcome [16]
active: potentiation [4] 47% | potentiation [14] 68.1%

c1ccc(-c2nc(N3CCNCC3)nc3ccccc23)cc1
inactive: outcome [1] | outcome [2] | outcome [4] | outcome [5] | outcome [6] | outcome [7] | outcome [8] | outcome [9] | outcome [10] | outcome [11] | outcome [12] | outcome [13] | outcome [14] | outcome [15] | outcome [16]
active: potentiation [3] 19%

O=c1[nH][nH]c(-c2ccccc2)c1C=Nc1ccc(Cl)cc1
active: potentiation [14] 79.8%
inactive: outcome [1] | outcome [2] | outcome [3] | outcome [4] | outcome [5] | outcome [6] | outcome [7] | outcome [8] | outcome [9] | outcome [10] | outcome [11] | outcome [12] | outcome [13] | outcome [15] | outcome [16]

CC(=O)C1=C(S(=O)(=O)c2ccc(C)cc2)CS(=O)(=O)C1
inactive: outcome [1] | outcome [2] | outcome [3] | outcome [4] | outcome [7] | outcome [17] | outcome [9] | outcome [10] | outcome [11] | outcome [12] | outcome [14] | outcome [15] | outcome [16] | outcome [18] | outcome [19]
active: inhibition [5] 74% | inhibition [6] 39% | inhibition [13] 12.2% | potentiation [20] 200%

CCCCN(C)CCNC(=O)c1cc2c(-c3cccc(OC)c3)nn(C)c2s1
active: potentiation [14] 39.5%
inactive: outcome [1] | outcome [2] | outcome [3] | outcome [4] | outcome [5] | outcome [6] | outcome [7] | outcome [8] | outcome [9] | outcome [10] | outcome [11] | outcome [12] | outcome [13] | outcome [15] | outcome [16]

Fc1cccc(Nc2c3c(nc4ccccc24)CCC3)c1
active: inhibition [5] 96% | inhibition [13] 14.9%
inactive: outcome [1] | outcome [2] | outcome [3] | outcome [4] | outcome [6] | outcome [7] | outcome [17] | outcome [9] | outcome [10] | outcome [11] | outcome [12] | outcome [14] | outcome [15] | outcome [16]

Cc1ccc(OCC(=O)NNC(=S)NC(=O)c2ccc(Br)o2)c(C)c1
inactive: outcome [1] | outcome [2] | outcome [3] | outcome [4] | outcome [6] | outcome [7] | outcome [17] | outcome [9] | outcome [10] | outcome [11] | outcome [14] | outcome [15] | outcome [16]
active: inhibition [5] 65% | activation [12] 18.1% | inhibition [13] 21.6% | activation [18] 198% | potentiation [19] 106% | potentiation [20] 328%

Cc1ccc(C(C)C)cc1OCCCCN1CCCC1
active: potentiation [3] 15% | potentiation [4] 12% | potentiation [14] 6.54%
inactive: outcome [1] | outcome [2] | outcome [5] | outcome [6] | outcome [7] | outcome [8] | outcome [9] | outcome [10] | outcome [11] | outcome [12] | outcome [13] | outcome [15] | outcome [16]

CCCC1(c2ccccc2)NC(=O)N(CC(=O)c2[nH]c(C)c(C(=O)OCC)c2C)C1=O (stereo unspecified)
active: potentiation [4] 18% | potentiation [14] 35.6%
inactive: outcome [1] | outcome [2] | outcome [3] | outcome [5] | outcome [6] | outcome [7] | outcome [8] | outcome [9] | outcome [10] | outcome [11] | outcome [12] | outcome [13] | outcome [15] | outcome [16]

Reference: PubChem BioAssay
